Screening data as filed in PubChem BioAssay.
ELG1 DNA repair: inhibitors of ELG1-dependent DNA repair in HEK293T cells; AID 504467; Potency, µM (highest dose often 46.1 µM), for the others: at the top dose activity change, negative = inhibition, usual class: inhibitors; 330,000 tested, 2.3% active; HEK293T ELG1-luciferase reporter, luminescence, 16 h; DNA damage induced by 5-fluorouridine; further: nearly all actives have a fitted effect of over 55% in size
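DMSO vehicle served as the neutral condition. Each well held 2,000 cells given 5-fluorouridine plus compound; after 16 hr at 37 °C/5% CO2, ONE-Glo was added and luciferase measured 30 min later.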
ALOX12 inh: ALOX12 (human) lipoxygenase inhibition | P18054 | purified 12hLO, xylenol orange hydroperoxide absorbance | Potency, µM (titrated, usually from 108 µM), for the others: top-dose activity change, negative = inhibition, actives largely listed as inhibitors | 580,000 tested, 1.1% active | AID 1671190
Target sequence (P18054 whole entry, looked up): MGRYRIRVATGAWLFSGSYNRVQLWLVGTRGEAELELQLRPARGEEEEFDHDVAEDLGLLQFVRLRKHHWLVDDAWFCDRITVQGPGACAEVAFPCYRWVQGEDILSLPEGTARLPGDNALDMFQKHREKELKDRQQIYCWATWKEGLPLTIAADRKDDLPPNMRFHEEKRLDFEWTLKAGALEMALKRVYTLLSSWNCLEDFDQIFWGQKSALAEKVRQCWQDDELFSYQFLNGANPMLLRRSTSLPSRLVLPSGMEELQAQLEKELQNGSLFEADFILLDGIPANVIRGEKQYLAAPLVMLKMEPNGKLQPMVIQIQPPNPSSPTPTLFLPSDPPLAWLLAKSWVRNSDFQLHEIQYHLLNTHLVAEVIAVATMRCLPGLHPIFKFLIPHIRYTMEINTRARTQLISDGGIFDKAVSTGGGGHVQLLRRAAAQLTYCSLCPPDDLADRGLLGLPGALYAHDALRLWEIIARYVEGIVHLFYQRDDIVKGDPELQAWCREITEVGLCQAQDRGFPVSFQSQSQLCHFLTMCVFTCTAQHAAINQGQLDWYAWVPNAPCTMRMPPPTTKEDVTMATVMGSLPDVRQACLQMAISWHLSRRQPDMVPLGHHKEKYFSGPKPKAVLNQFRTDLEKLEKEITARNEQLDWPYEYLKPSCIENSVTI
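Purified human 12hLO (150 nM final) in 25 mM Hepes, 0.01% Triton X-100, pH 7.0 was preincubated 15 min at room temperature with compound. Then 40 uM arachidonic acid was added, 30 min. Hydroperoxide was read by Fe-XO absorbance ratio 573/405 nm.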
DT40 TDP1 CPT: DT40-hTDP1 cell growth loss with CPT; chicken DT40 Tdp1-/-;hTDP1 cells + 20 nM CPT, ATP luminescence, 48 h; Potency, µM (highest dose often 46.2 µM), without a hit: at the highest dose activity change, negative = growth inhibition, hits mostly inhibitors; 420,000 tested, 12% active; AID 686979; further: nearly all actives have a fitted effect of over 55% in size
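Cell growth measured by CellTiter-Glo luminescence after a minimum 48 h, 37 C compound exposure with 20 nM CPT in Tdp1-knockout DT40 cells stably expressing hTDP1, seeded 400/well; qHTS titration format.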
RORg inh: inhibitors of mouse ROR gamma transcriptional activity. P51450. Drosophila S2 Gal4-RORgamma UAS-luciferase reporter, 20 h. Potency, µM (doses to about 53.6 µM), for the others: top-dose activity change, negative = inhibition, actives largely listed as inhibitors. 310,000 tested, 5.4% active. AID 2551; further: nearly all actives have a fitted effect of over 60% in size
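Using a luciferase readout, inhibitors were identified by reduced reporter activity in Drosophila cells coexpressing a copper-inducible Gal4–ROR gamma fusion and UAS-driven Photinus luciferase, incubated 20 hr after 700 uM copper sulfate.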
VP16 counter: counter-screen for ROR gamma inhibitors: Gal4-VP16 reporter; 310,000 tested, 3.5% active; Potency, µM (titrated, usually from 53.6 µM), for inactives: at the top dose activity, negative = inhibition, hits mostly inhibitors; Drosophila S2 Gal4-VP16 UAS-luciferase, luminescence, 20 h;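 further: Gal4-VP16 expression switched on by copper sulfate through the metallothionein promoter; nearly all actives have a fitted effect of over 50% in size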
DT40 TDP1 no CPT: qHTS for Inhibitors of human tyrosyl-DNA phosphodiesterase 1 (TDP1): qHTS in cells in absence of CPT; DT40 Tdp1-/- hTDP1 cells, no CPT, ATP luminescence, 48 h; Potency, µM (top dose mostly 46.2 µM), for the others: at the highest dose activity change, negative = growth inhibition, actives largely listed as inhibitors; 420,000 tested, 15% active; AID 686978, 2013; further: nearly all actives have a fitted effect of over 55% in size
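Camptothecin absent (DMSO only). Human TDP1-complemented DT40 knockout cells, 400 cells/well, 37 °C for minimum 48 hr; ATP measured via CellTiter-Glo, 30 min dark incubation, luminescence.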
* hit, by the source's call; u = inconclusive; x = no result shown; ! = not confirmed by another sample; [ ] = dose if it differs, or a comment. Sampled rows, rich in hits. Any-hit rate of the full collection: about 15%. The call rests on the fitted dose curve; in most records, active means well fitted curve in the direction sought with a large enough effect; inconclusive means small, poorly fitted or top-dose-only effect, or another doubt; inactive means no such curve, though single readings can be large; an effect the other way counts as inactive or inconclusive. On the % scale 0 is the no-effect control and ±100 the full control effect; potency means the concentration at half of the fitted maximal effect.

SMILES | ELG1 DNA repair | ALOX12 inh | DT40 TDP1 CPT | RORg inh | VP16 counter | DT40 TDP1 no CPT
CN(O)/C=c1/ccc2c(n1)C(=O)C=CC=2 | -28% | 0% | 4.6µM* | u | u | 4.6µM*
O=C(NNC(=S)NC(=O)c1ccc(F)cc1)c1cccnc1 | -16% | -21% | u | u | u | 18µM*
O=C(C1CCC1)N1CCC(C(=O)N2CC(Oc3ccccc3)C2)CC1 | x | 54% | x | x | x | x
Cc1ccccc1/C=N/Nc1nc2ccccc2[nH]1 | u | 29% | u | 7.1µM* | -93% | u
Cc1cn2c(-c3ccccc3F)nc(=S)nc2s1 | x | -26% | x | x | x | x
Cc1ccc2ccc3cc(C(=O)N4CCN(c5ccccc5F)CC4)nc3c2[nH]1 | x | -7% | u | x | x | 16µM*
CCCc1cc(NCCCN2CCOCC2)n2c(nc3ccccc32)c1C#N | u | 449% | 16µM* | 22% | -16% | 21µM*
COc1ccc(OC)c(-c2csc(CCn3nc(C)cc3C)n2)c1 | -14% | 13% | -6% | 14µM* | 4% | -15%
O=C(CSc1nc(Nc2ccc(F)cc2)c2ccccc2n1)c1ccc(F)cc1 | x | -11% | u | x | x | u
CCN(CC)c1ccc2c(c1)C(=O)N(C)C2=O | u | 229% | u | 7%[0.365 µM] | x | -30%
CC1CCCN1c1ccnc2cc(Cl)ccc12 (configuration not stated) | x | 0% | 29µM* | x | x | 16µM*
O=C(Nc1ccc(NC(=O)c2ccc3c(c2)OCCO3)cc1)c1ccccc1 | 22% | 14% | u | u | -5% | -4%
O=C(Nc1ccc2c(c1)OCCO2)N1CCC(c2nc(C3CCOCC3)no2)CC1 | x | 12% | x | x | x | x
Cc1ccc2cc(CCNS(=O)(=O)c3ccc(Br)cc3)c(=O)[nH]c2c1C | u | 9% | u | 27% | 5% | 23µM*
CN(CC(=O)Nc1ccc(S(=O)(=O)N2CCCC2)cc1)CC(=O)Nc1ccc(F)c(F)c1F | u | 3% | 0% | 13% | -10% | u
Cc1ccc(/C=C2\SC(=S)N(CCC(=O)N3CCCCC3)C2=O)cc1 | 10% | -1% | u | 0% | -2% | 21µM*
COc1ccc(-c2cc(C(F)(F)F)c3c(N)c(C(=O)NCCSC)sc3n2)cc1 | 0% | 24% | u | u | u | u
CC(=O)N1CCC([C@@H]2CN(C(=O)CCCc3ccccc3)C[C@H]2CO)CC1 | x | 5% | x | x | x | x
CCCCNC(=O)N1CCC(C(=O)O)CC1 | x | -1% | x | x | x | x
O=C(Cn1c(=O)n(Cc2ccccc2)c(=O)c2sc3ccccc3c21)Nc1ccc(F)cc1 | x | -32% | 15µM* | x | x | 15µM*
COC(=O)C1=C(C)Nc2ncnn2C1c1ccc(OC(=O)c2ccccc2)cc1 (configuration not stated) | u | -8% | 8.2µM* | -20% | -5% | u
CN(CC(=O)Nc1cccc(F)c1)C(=O)c1cccc(S(=O)(=O)N2CCN(c3ccccc3)CC2)c1 | u | 184% | u | 5% | u | u
COc1ccc(C)cc1S(=O)(=O)NCCC1=CCCCC1 | u | -16% | -19% | -11% | 11µM* | u
CCCNC(=O)CSc1nc(COc2ccccc2)nc2ccccc12 | 6% | 5% | -1% | 20% | 1% | u
CCOc1cc(NC(=O)c2cccs2)c(OCC)cc1NC(=O)c1ccco1 | 4% | 0% | u | 10% | -3% | -26%
SMILES | ELG1 DNA repair | ALOX12 inh | DT40 TDP1 CPT | RORg inh | VP16 counter | DT40 TDP1 no CPT
COc1ccc(N=c2oc3cc(O)ccc3cc2C(=O)Nc2ccccn2)cc1OC | 4.1µM* | -16% | 1.5µM* | -8% | -11% | 2.1µM*
CSc1nnc(N2C(=O)C(O)=C(C(=O)c3ccco3)C2c2ccc(F)cc2)s1 (configuration not stated) | u | u | 22% | -1% | 0% | 2%
COc1cc2c(cc1OC)CN(c1ccc([N+](=O)[O-])cc1Cl)CC2 | -24% | u | 23µM* | u | 18µM* | 12µM*
O=C(Nc1cccc(S(=O)(=O)N2CCOCC2)c1)c1cn(-c2ccccc2)nc1-c1ccccc1 | u | 0% | u | 17%[10 µM] | -4% | 23µM*
Cc1cccc(-n2ncc(C(=O)N3CCN(C4CCCCC4)CC3)c2C2CCN(C(=O)OC(C)(C)C)CC2)c1 | x | -9% | 16µM* | x | x | 21µM*
CCCn1c(CCC(=O)Nc2cc(OC)cc(OC)c2)nc2cccnc21 | x | -2% | u | x | x | 23µM*
CC(OC(=O)/C=C/c1ccc2ccccc2n1)C(=O)N(C)c1ccccc1 (configuration not stated) | u | 5% | u | x | x | u
C=CCNC(=O)N(CCc1ccccn1)Cc1ccc(F)cc1 | x | 6% | x | x | x | x
COCCN(CC(N)=O)S(=O)(=O)c1ccc(F)c(F)c1 | x | 27% | x | x | x | x
COc1ccc(-c2cnc3n[nH]c(-c4ccc5c(c4)OCO5)c3n2)cc1 | x | 18%[176 µM] | x | x | x | x
N#Cc1nc(C2CC2)oc1N1CCN(C(=O)c2ccc(=O)[nH]c2)CC1 | x | 55% | x | x | x | x
Cc1nnc(-c2ccncc2)nc1C | x | 10% | x | x | x | x
Cc1ccccc1OCC(O)Cn1c2ccccc2c2ccccc21 (configuration not stated) | 36% | -22% | u | 8% | u | u
Cc1nn(-c2ccccc2)c(N2CCCC2)c1/C=N/Nc1ccc(S(=O)(=O)Nc2ccccc2)cc1[N+](=O)[O-] | -31% | -19% | 5.8µM* | -9%[10 µM] | -9% | 7.3µM*
O=C(O)c1cc(O)c2ccccc2c1O | x | 71µM* | x | x | x | x
O=C(Nc1ccccc1)[C@@H]1CC=C[C@@H]2CCN(Cc3ccccc3)C(=O)[C@@H]21 | x | -1% | u | x | x | 22µM*!
CN(CCc1ccccn1)C(=O)CCC[C@@H]1[C@H]2CCCN3CCC[C@@H](CN1C(=O)c1cccnc1)[C@@H]23 | x | 13% | x | x | x | x
CC(C)(C)NC(=O)C(c1ccc(O)cc1)N(C(=O)Cn1nnc(-c2ccc(F)cc2)n1)c1ccccc1F (configuration not stated) | 0% | -26% | u | 10% | -2% | 16µM*
CCCCC(=O)Nc1cccc(NC(=S)NC(=O)COc2ccccc2Cl)c1 | -14% | -29% | -18% | -18% | -14% | -5%
COc1ccc(C23CC4CC(C2)CC(c2ccc(OC)c(C(=O)NC(C)C)c2)(C4)C3)cc1C(=O)NC(C)C | x | 19% | x | x | x | x
CC(NC(=O)CSc1nnc(COc2ccc(Cl)cc2)n1C)c1cccc2ccccc12 (configuration not stated) | x | -1% | x | x | x | x
CCc1noc(-c2cn(C3CCCN(C(=O)c4ccc(OC(F)(F)F)cc4)C3)nn2)n1 (configuration not stated) | x | 29% | x | x | x | x
